Rows were chosen to be rich in hits. Some 8.3% of all compounds tested hit in one or more screens of this group.
SW480 rerep – A quantitative high throughput screen for small molecules that induce DNA re-replication in SW480 colon adenocarcinoma cells; Potency, µM (series often up to 46.1 µM), for inactives: at the highest dose re-replication activation, usual class: activators; 340,000 tested, 1.8% active; SW480 DNA re-replication, Hoechst DNA content imaging, 48 h; also: potency is read from the fitted curve at half-maximal effect; % of control where 0% means no effect; nearly all actives have a fitted effect of over 55% in size
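Image-based read-out: total Hoechst fluorescence of nuclei (405 nm excitation, 500-530 nm emission), with hits raising the fraction of high-intensity nuclei. SW480 colon cells incubated 48 hr with compounds at 37 C.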
Giardia kill – Small Molecules that selectively kill Giardia lamblia: qHTS | Giardia lamblia trophozoite viability | activity change, % at 7.66 µM, hits read low | 340,000 tested, 0.15% active; in the data active = activity change below about -80%; inconclusive = between about -30% and that limit;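 also: parasites exposed to compound for two days anaerobically before the ATP read; % is scaled to controls: 0 for no effect and ±100 for the full control effect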
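Giardia lamblia trophozoites (100 cells/well) were incubated with compounds for 48 h at 37 deg C under anaerobic conditions. Viability was read as ATP content by one-step luminescence after 15-30 min at room temperature.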
VP16 counter – VP16 counterscreen qHTS for inhibitors of ROR gamma transcriptional activity. Drosophila S2 Gal4-VP16 UAS-luciferase, luminescence, 20 h. Potency, µM (top dose mostly 53.6 µM), inactives show at the top dose activity, negative = inhibition, usual class: inhibitors. 310,000 tested, 3.5% active. AID 2546, 2010;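 also: Gal4-VP16 expression switched on by copper sulfate through the metallothionein promoter; potency is read from the fitted curve at half-maximal effect; % is scaled to controls: 0 for no effect and ±100 for the full control effect; nearly all actives have a fitted effect of over 50% in size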
RORgamma inh – qHTS for inhibitors of ROR gamma transcriptional activity. Potency, µM (series often up to 53.6 µM), without a hit: at the top dose activity change, negative = inhibition, hits mostly inhibitors. Nuclear receptor ROR-gamma (Mus musculus), P51450. Drosophila S2 Gal4-RORgamma UAS-luciferase reporter, 20 h. 310,000 tested, 5.4% active. AID 2551, 2010; also: potency is read from the fitted curve at half-maximal effect; % is scaled to controls: 0 for no effect and ±100 for the full control effect; nearly all actives have a fitted effect of over 60% in size
Target sequence (P51450 whole entry, looked up, the tested form may be a part): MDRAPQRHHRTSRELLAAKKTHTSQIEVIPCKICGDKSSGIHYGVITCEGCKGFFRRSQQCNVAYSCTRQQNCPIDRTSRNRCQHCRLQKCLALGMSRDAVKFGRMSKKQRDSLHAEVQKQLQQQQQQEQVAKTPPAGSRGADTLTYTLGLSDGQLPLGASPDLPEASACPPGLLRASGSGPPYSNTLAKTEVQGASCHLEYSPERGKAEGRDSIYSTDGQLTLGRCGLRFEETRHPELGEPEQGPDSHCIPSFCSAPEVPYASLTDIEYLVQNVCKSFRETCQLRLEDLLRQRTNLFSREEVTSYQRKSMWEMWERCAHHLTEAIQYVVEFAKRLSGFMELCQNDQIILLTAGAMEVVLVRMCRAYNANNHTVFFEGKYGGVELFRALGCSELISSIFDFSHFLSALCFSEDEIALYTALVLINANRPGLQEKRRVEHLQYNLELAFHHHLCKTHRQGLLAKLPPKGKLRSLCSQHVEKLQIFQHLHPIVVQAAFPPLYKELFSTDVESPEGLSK
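Luciferase reporter read in Schneider cells carrying Gal4-RORγ (mouse) and UAS-Photinus luciferase; cells given compound 1 h before 700 uM copper sulfate induction, then incubated 20 h at ambient temperature.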
Chronic BCR inh – qHTS Assay to Find Inhibitors of Chronic Active B-Cell Receptor Signaling; Potency, µM (series often up to 46.1 µM), inactives show at the highest dose activity change, negative = inhibition, actives largely listed as inhibitors; AID 493014, 2011; ABC-DLBCL IkBa-CBG/CBR reporter, luminescence ratio, 4 h; 340,000 tested, 0.05% active; active = well fitted inhibition curve with a large enough effect in the signal ratio, with a control signal flat, not every such curve was filed as active; inconclusive = small, poorly fitted or top-dose-only effect, or effect the other way, or a change in a side signal; the % refers to the signal ratio;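 also: potency is read from the fitted curve at half-maximal effect; plate controls were basal doxycycline-induced cells for no effect and cells given 10 µM MG132 for full effect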
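TMD8 ABC-DLBCL cells carrying doxycycline-inducible green luciferase fused to IkappaBalpha plus unfused red luciferase were exposed to compounds (up to 46 uM) for 4 hrs at 37C. Activity came from the overlap-corrected green/red luminescence ratio.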
MCF10A rereplic – A quantitative high throughput screen for small molecules that induce DNA re-replication in MCF 10a normal breast cells | MCF 10A DNA re-replication, Hoechst nuclear intensity, 48 h | Potency, µM (titrated, usually from 46.1 µM), inactives show top-dose activity, positive = re-replication, usual class: activators | 350,000 tested, 2.9% active | AID 624296, 2012; also: potency is read from the fitted curve at half-maximal effect; % of control where 0% means no effect; nearly all actives have a fitted effect of over 50% in size
Numbers without * were called inactive; ? = inconclusive; nt = not tested or not shown; [ ] = another dose, or the depositor's remark. Unless noted, calls follow the shape of the dose curve; as a rule, active = well fitted curve in the direction sought with a large enough effect; inconclusive = small, poorly fitted or top-dose-only effect, or another doubt; inactive = no such curve, though single readings can be large; an effect the other way counts as inactive or inconclusive.

SMILES	SW480 rerep	Giardia kill	VP16 counter	RORgamma inh	Chronic BCR inh	MCF10A rereplic
COC(=O)c1c(NC(=S)NN2CCOCC2)sc2c1CCCC2	0%	-18	4µM*	1.3µM*	?	11%
Cc1onc(-c2ccccc2)c1C(=O)NCc1ccc2c(c1)OCO2	1%	3	-41%	?	-2%	?
CC(C)c1ccc(NC2CCCN(C(=O)c3ccccc3-c3ncc[nH]3)C2)cc1 (centres undefined)	17%	-19	-1%	5%	6%	?
COc1ccc(Br)cc1CNc1ccc2[nH]c(=O)[nH]c2c1	-1%	6	-13%	3%	0%	-16%
COc1ccc(SC[C@H](C)CN2CC[C@H](C)CCC2=O)cc1	-1%	-18	nt	nt	4%	20%
Cc1nn(CC(=O)NCCN2CCCCCC2)c(=O)c2nn(-c3ccccc3)c(C)c12	-8%	-11	11%	-19%	-5%	-1%
O=C(Nc1nnc(-c2ccccn2)o1)c1ccc(Br)cc1	-2%	-18	0.63µM*	0.63µM*	?	29%
Oc1ccccc1N1CCN(c2ncnc3scc(-c4ccc(F)cc4)c23)CC1	?	-26	-19%	-26%	?	?
COc1cc(OC)c(OC)cc1/C=C1/Cc2ccccc2C1=O	9%	0	-13%	-1%	-15%	-1%
CCc1c(O)c(-c2ccccc2)c(=O)n(-c2ccccn2)c1-c1ccccc1	15%	-1	-4%	19%	-3%	1%
CC(=O)NCCNc1ncnc2ccc(-c3ccccc3C)cc12	nt	nt	-9%	3%	nt	nt
COCCOC(=O)C1=C(C)N(c2ccccc2)C(=O)NC1c1cccc([N+](=O)[O-])c1 (centres undefined)	18%	0	18µM*	?	-6%	-4%
CCCCCCc1cc2cc(S(=O)(=O)c3ccc(F)c(Cl)c3)c(=O)oc2cc1O	2.6µM*	-30	4µM*	?	14%	?
CN(C)S(=O)(=O)N1CCN(CC(O)COc2ccc(-c3ccccc3)cc2)CC1 (centres undefined)	6%	20	-1%	-3%[1.91 µM]	?	23µM*
O=C(Cc1ccccc1)c1ccc(N2CCOCC2)cc1	-2%	4	nt	nt	nt	7%
CC(C)CCNC(=O)CNC(=S)N(Cc1ccccc1)Cc1cccnc1	-3%	6	13%	45%	-6%	25%
CN(C)C(=S)Nc1nc2ccccc2s1	3%	8	1.3µM*	0.5µM*	?	5%
CN(C)CCCN(C(=O)/C=C/c1cccs1)c1nc2ccc(F)cc2s1	?	6	?	?	?	23µM*
Cc1ccccc1NC(=O)Cc1nc(COC(=O)c2cc([N+](=O)[O-])ccc2N)cs1	6%	-14	-4%	10%	?	9%
CC(=O)Nc1ccc(-c2cn3cc(C)ccc3n2)cc1	2%	?	?	7.1µM*	4%	2%
COC(=O)c1ccc(NC(=S)NC2CCCCC2C)cc1 (centres undefined)	?	-28	3.5µM*	7.9µM*	1%	44%
CC(=O)Nc1cccc2c1C(=O)N(c1ccc(OC(C)=O)cc1)C2=O	-3%	14	-6%	-14%	4%	-2%
CCOC(=O)c1sc(NC(=O)CSC(=S)N2CCN(C)CC2)nc1C	-13%	6	-3%	-20%	?	16%
CCOC(=O)c1c(NC(=O)C(C)N2CCN(C(=O)c3ccco3)CC2)sc2c1CCCC2 (centres undefined)	21%	29	11µM*	-35%	?	15µM*
COc1cccc(-n2nnc3c(=O)n(CC(=O)N4CCC(Cc5ccccc5)CC4)cnc32)c1	-9%	-14	-1%	2%	-2%	-3%
SMILES	SW480 rerep	Giardia kill	VP16 counter	RORgamma inh	Chronic BCR inh	MCF10A rereplic
COc1ccc(OC)c(/C=C2\S/C(=N/NC(=O)c3ccc4ccccc4c3)NC2=O)c1	2%	13	?	1.4µM*	?	16µM*
CC(C)c1ccc(OCc2nnc(SCC(=O)N3CCCCC3)o2)cc1	-14%	6	-7%	74%	0%	-17%
[O-]/C(=C(\C(=S)Nc1cccc2ccccc12)[n+]1cccc(CO)c1)c1ccc(Cl)s1	-1%	-3	7%	-42%	-11%	-2%
Cc1ccc(C(=O)c2cn(Cc3ccc(Cl)cc3)c3nc(C)ccc3c2=O)cc1	nt	nt	nt	nt	-1%	nt
Cc1ccc(CSc2nnc(SCC(=O)N/N=C/C=C/c3ccccc3[N+](=O)[O-])s2)cc1	1%	-13	?	11µM*	-5%	-1%
S=C(Nc1ccccc1)c1nc2ccccc2s1	3%	-9	0.71µM*	1.1µM*	?	-4%
O=C(COc1ccc(C(=O)c2ccccc2)cc1)Nc1ncccc1O	?	22	nt	nt	nt	-9%
CC1CCN(c2nc3ccc(C(=O)NCCCN4CCCCC4)cc3s2)CC1	18%	-22	4%	1%	?	19%
O=C(Nc1ccccc1OCc1ccccc1)c1ccccc1Br	?	2	2%	5%	8%	0.58µM*
CC(CCc1ccc(O)cc1)NC(c1ccccc1)c1ccc(Cl)cc1 (centres undefined)	?	20	?	?	?	16µM*
CC(=O)NC(=S)Nc1ccc(NC(=S)NC(=O)/C=C/c2ccco2)cc1	14%	12	-16%	?	-6%	-3%
CN(C)c1ccc(NC(=S)NC(=O)/C=C/c2ccco2)cc1	-1%	11	9%	14µM*	-1%	?
O=C(N/N=C/c1cc(Br)ccc1OC(=O)c1ccc(Br)cc1)c1ccncc1	?	13	5µM*	2.8µM*	1%	10%
Cc1nn(C)c(C(=O)NC2C3CC4CC(C3)CC2C4)c1Cl (centres undefined)	23µM*	-7	5%	7%	-6%	15%
O=C(NC1CCCC1)C(c1ccccn1)N(C(=O)c1csnn1)c1ccccc1Cl (centres undefined)	2%	-21	2%	-10%	-1%	-1%
CN(C)/C=C/C(=O)c1ccccc1	-19%	-7	-9%	13%	?	-1%
